For orientation: inhibition means the relative decrease from the control value, in per cent.

Values without a mark were called inactive. For part of these data: Measured potencies and affinities stand elsewhere. Calls of active or inactive are those of the source. Unless noted, the rule behind the calls is not given here.

Test [1] can be described thus: antimalarial activity against Dd2 strain (AID 2302;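 active = growth inhibition above 50% at the single 2 µM test dose, taken to imply half-maximal potency below 2 µM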;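 note: 0% = DMSO untreated growth and 100% = chloroquine plus artemisinin killed control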). Particulars: P. falciparum Dd2 in RBCs, LDH growth readout, 72 h; at 2 µM; stronger effect = higher value.
A short description of test [2]: human hepatoma cell viability loss – ATP luminescence, cytotoxicity control for P. falciparum antimalarial project, primary screen (AID 2303;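 active = inhibition above 50%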;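 note: 0% = DMSO wells and 100% = digitonin-killed cells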). Particulars: HepG2 viability, 24-48 h, at 10 µM, stronger effect = higher value.
For test [3], the target named is L-lactate dehydrogenase (Plasmodium falciparum (isolate CDC / Honduras)) (UniProt Q27743). Description: PfLDH activity inhibition – cell lysate, 3D7 strain, counter-screen for P. falciparum growth inhibition project (AID 2304).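 Note: 0% = vehicle and 100% = reference inhibitor.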 Particulars: P. falciparum 3D7 crude extract, LDH APAD/NBT absorbance; at 2 µM; stronger effect = higher value. A general note: A counterscreen serves to expose hits that act by an unwanted route or on another target.

Test [4] can be described thus: inhibition of 3D7 malaria parasite growth – strain 3D7 (AID 2306).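 Note: 0% = DMSO wells and 100% = chloroquine plus artemisinin control wells.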 Particulars: P. falciparum 3D7 erythrocytic growth, LDH absorbance, 72 h; at 2 µM; stronger effect = higher value.
The target of test [5] is Calcium-dependent protein kinase 1 (Plasmodium falciparum (isolate 3D7)) (UniProt P62344). Description: PfCDPK1 kinase inhibitors, biochemical, TCAMS library (AID 1159585; cut-off not given, nearly all actives have IC50 up to about 0.98 µM;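 note: inhibitors leave more ATP so luminescence rises with inhibition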). Particulars: recombinant PfCDPK1, Kinase-Glo ATP depletion luminescence.
The target of test [6] is Plasmodium falciparum protein kinase 6 (PK6, PF3D7_1337100) (UniProt Q8IDW1). Description: PfPK6 kinase inhibitors, biochemical, TCAMS library (AID 1159586). Particulars: recombinant PfPK6, Kinase-Glo ATP depletion luminescence. On the technique in general: In Kinase-Glo more light means more ATP remaining.
Test [7] deals with Protein kinase 7 (PK7), Plasmodium falciparum 3D7 (PF3D7_0213400) (UniProt Q7YTF7). Description: inhibition of Plasmodium PK7 catalytic activity – biochemical, TCAMS antimalarial set, Kinase-Glo luminescence (AID 1159587). Particulars: recombinant PfPK7, Kinase-Glo ATP depletion luminescence.
Test [8] deals with Calcium-dependent protein kinase 4 (Plasmodium falciparum (isolate 3D7)) (UniProt Q8IBS5). In words: PfCDPK4 kinase inhibitors, biochemical, TCAMS library (AID 1159588; cut-off not given, nearly all actives have IC50 up to about 0.91 µM). Particulars: recombinant PfCDPK4, Kinase-Glo ATP depletion luminescence.
Sequence of Calcium-dependent protein kinase 4 (Plasmodium falciparum (isolate 3D7)) (Q8IBS5 whole entry, looked up): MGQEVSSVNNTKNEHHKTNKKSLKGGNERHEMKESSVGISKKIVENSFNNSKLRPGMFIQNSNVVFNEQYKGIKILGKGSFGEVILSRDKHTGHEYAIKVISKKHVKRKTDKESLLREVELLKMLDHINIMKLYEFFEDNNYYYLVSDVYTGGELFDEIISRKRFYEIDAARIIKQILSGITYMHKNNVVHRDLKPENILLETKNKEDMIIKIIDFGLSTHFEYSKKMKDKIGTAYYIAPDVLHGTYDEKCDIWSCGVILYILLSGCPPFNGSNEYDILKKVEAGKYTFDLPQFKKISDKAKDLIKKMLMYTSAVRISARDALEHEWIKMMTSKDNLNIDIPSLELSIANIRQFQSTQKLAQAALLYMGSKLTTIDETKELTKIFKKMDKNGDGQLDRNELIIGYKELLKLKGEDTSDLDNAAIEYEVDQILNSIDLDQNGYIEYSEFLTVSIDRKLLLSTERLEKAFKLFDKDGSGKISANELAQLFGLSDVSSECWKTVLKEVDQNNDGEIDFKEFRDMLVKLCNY

Sequence of L-lactate dehydrogenase (Plasmodium falciparum (isolate CDC / Honduras)) (Q27743 whole entry, looked up): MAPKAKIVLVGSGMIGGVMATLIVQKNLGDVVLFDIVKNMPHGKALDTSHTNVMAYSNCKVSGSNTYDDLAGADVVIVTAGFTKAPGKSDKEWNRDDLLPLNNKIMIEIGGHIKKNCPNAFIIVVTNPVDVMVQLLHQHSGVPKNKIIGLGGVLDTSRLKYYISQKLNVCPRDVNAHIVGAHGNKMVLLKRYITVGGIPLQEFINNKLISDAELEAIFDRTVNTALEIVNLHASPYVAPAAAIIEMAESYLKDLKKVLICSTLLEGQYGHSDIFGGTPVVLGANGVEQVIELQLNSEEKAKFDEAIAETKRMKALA
Sequence of Protein kinase 7 (PK7), Plasmodium falciparum 3D7 (PF3D7_0213400) (Q7YTF7 1-343): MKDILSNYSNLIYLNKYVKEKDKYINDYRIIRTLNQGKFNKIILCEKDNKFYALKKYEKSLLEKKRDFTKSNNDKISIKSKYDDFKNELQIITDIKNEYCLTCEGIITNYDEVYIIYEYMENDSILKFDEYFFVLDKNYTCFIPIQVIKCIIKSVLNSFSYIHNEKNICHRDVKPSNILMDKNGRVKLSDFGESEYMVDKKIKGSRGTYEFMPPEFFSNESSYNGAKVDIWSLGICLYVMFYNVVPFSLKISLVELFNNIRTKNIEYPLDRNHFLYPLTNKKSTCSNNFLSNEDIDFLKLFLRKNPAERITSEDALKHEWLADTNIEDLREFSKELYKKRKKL
Sequence of Plasmodium falciparum protein kinase 6 (PK6, PF3D7_1337100) (Q8IDW1 1-305): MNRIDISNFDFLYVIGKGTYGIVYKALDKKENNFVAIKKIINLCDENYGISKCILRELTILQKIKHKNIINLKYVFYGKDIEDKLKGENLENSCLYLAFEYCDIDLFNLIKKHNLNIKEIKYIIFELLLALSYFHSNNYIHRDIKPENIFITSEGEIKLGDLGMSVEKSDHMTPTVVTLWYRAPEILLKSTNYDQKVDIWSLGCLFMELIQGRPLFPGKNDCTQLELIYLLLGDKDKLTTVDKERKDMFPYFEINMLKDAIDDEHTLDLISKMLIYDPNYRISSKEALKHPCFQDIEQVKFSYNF
Sequence of Calcium-dependent protein kinase 1 (Plasmodium falciparum (isolate 3D7)) (P62344 whole entry, looked up): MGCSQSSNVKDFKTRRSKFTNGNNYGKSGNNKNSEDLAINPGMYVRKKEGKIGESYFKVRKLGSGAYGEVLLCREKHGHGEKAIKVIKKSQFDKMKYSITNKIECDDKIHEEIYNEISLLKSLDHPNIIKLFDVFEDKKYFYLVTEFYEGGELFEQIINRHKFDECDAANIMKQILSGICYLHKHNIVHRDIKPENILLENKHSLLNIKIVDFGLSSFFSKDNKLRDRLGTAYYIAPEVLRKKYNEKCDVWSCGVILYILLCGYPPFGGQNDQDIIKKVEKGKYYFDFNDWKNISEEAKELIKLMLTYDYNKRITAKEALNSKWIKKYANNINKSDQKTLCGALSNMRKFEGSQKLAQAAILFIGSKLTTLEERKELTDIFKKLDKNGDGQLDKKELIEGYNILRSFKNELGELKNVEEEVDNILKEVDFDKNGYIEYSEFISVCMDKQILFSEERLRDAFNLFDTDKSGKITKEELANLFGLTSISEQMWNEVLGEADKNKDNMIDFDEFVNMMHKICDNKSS

In the case of `Cc1cnc(Nc2cccnc2)nc1Nc1ccccc1C(=O)NC(C)C`, the growth inhibition was 26% in test [1] and 85% (active) in test [4]. In addition, the figures for the inhibition in test [2] and in test [3] were 9% and 0%, respectively. For the same molecule, the outcome in test [5], in test [6], in test [7] and in test [8] was inactive.
On to `CC(=O)N1CCC(C(=O)Nc2ccc(-c3cccc(-c4nc5ccc(C(F)(F)F)cc5[nH]4)c3)cc2)CC1`, for which the figures for the growth inhibition in test [1] and in test [4] were 33% and 88% (active), respectively. In addition, the inhibition in test [2] was 82% (active); in test [3], -9%. Further, the outcome in test [5], in test [6], in test [7] and in test [8] was inactive.
For the molecule `O=C(c1cnn(-c2ccccc2)c1C(F)(F)F)N1CCN(c2ccnc3cc(Cl)ccc23)CC1`, the values for the growth inhibition in test [1] and in test [4] were 94% (active) and 89% (active), respectively. The inhibition is 34% in test [2] and 6% in test [3]. For the same molecule, the result in test [5], in test [6], in test [7] and in test [8] was inactive.
Take `COc1cccc(C(=O)NC(NC(=S)Nc2ccc(OC)cc2[N+](=O)[O-])C(Cl)(Cl)Cl)c1` (centres undefined): the figures for the growth inhibition in test [1] and in test [4] were 49% and 99% (active), respectively. For the same molecule, the figures for the inhibition in test [2] and in test [3] were 9% and -2%, respectively. In addition, the outcome in test [5], in test [6], in test [7] and in test [8] was inactive.
With `O=c1cc(NC[C@H]2CCC[C@@H]2NC2CCCc3c2[nH]c2ccccc32)[nH]c2ccccc12` (some centres undefined), the growth inhibition in test [1] is 25%; in test [4], 101% (active). The inhibition was 6% in test [2] and -6% in test [3]. The result in test [5], in test [6], in test [7] and in test [8] was inactive.
In the case of `CCOC(=O)c1cnc2c(OC)cc(OC)c(Cl)c2c1Nc1cccc(C)c1C`, the growth inhibition in test [1] is 99% (active); in test [4] it was 102% (active). Moreover, the inhibition is 5% in test [2] and 0% in test [3]. Besides, the outcome in test [5], in test [6], in test [7] and in test [8] was inactive.
For the molecule `Oc1ccc2[nH]c(-c3cccs3)nc2c1CN1CCC(N2CCCC2)CC1`, the growth inhibition in test [1] is 13%; in test [4], 100% (active). The figures for the inhibition in test [2] and in test [3] were 6% and -3%, respectively. Also, the result in test [5], in test [6], in test [7] and in test [8] was inactive.
Turning to `CCCCc1cc(NCc2ccncc2)nc(Nc2cccc(OC)c2)n1`, the growth inhibition in test [1] was 56% (active); in test [4] it was 101% (active). Further, the values for the inhibition in test [2] and in test [3] were 41% and -5%, respectively. Besides, the outcome in test [5], in test [6], in test [7] and in test [8] was inactive.
For the molecule `CCCCCCCN(CCCCCCC)CCNc1cc(C)nc2ccccc12`, the growth inhibition was 31% in test [1] and 89% (active) in test [4]. Also, the inhibition in test [2] was 39%; in test [3], -2%. For the same molecule, the outcome in test [5], in test [6], in test [7] and in test [8] was inactive.
Regarding `CC(=O)N(C)c1cccc(C(=O)Nc2cccc(-c3cccc(-c4nc5c(C)cccc5[nH]4)c3)c2)c1`, the growth inhibition in test [1] was 41%; in test [4], 89% (active). For the same molecule, the inhibition in test [2] was 15%; in test [3], -9%. Moreover, the result in test [5], in test [6], in test [7] and in test [8] was inactive.
`Cc1ccc(C(C)C)c(Oc2cnc(NC(CO)c3ccccc3)nc2N)c1` (centres undefined): the growth inhibition in test [1] is 0%; in test [4], 95% (active). Besides, the results for the inhibition in test [2] and in test [3] were 27% and 4%, respectively. The outcome in test [5], in test [6], in test [7] and in test [8] was inactive.
For `COc1ccc(CNCc2ccccc2)cc1-c1ccc(OC)c(S(=O)(=O)NCCN2CCCC2)c1`, the growth inhibition in test [1] is 55% (active); in test [4] it was 100% (active). The inhibition was 14% in test [2] and -5% in test [3]. Also, the outcome in test [5], in test [6], in test [7] and in test [8] was inactive.
Take `COc1cc(NC(=O)CCCCCCCCN2CCN(C)CC2)c2ncccc2c1`: the growth inhibition in test [1] was 36%; in test [4], 82% (active). For the same molecule, the inhibition in test [2] is 8%; in test [3], -1%. The outcome in test [5], in test [6], in test [7] and in test [8] was inactive.
For the molecule `COc1ccc2cc(C(C)NC3CCN(c4cccc(NC(=O)c5ccncc5)c4)CC3)ccc2c1` (centres undefined), the growth inhibition in test [1] was 6%; in test [4], 91% (active). Further, the figures for the inhibition in test [2] and in test [3] were 13% and -1%, respectively. Moreover, the outcome in test [5], in test [6], in test [7] and in test [8] was inactive.
For `c1cncc(CN2CCN(Cc3ccc(-c4ccc(-c5nc6ccccc6[nH]5)s4)cc3)CC2)c1`, the figures for the growth inhibition in test [1] and in test [4] were 34% and 97% (active), respectively. Also, the inhibition in test [2] is 32%; in test [3] it was 6%. In addition, the outcome in test [5], in test [6], in test [7] and in test [8] was inactive.
`CCN(C)c1cc(C(=O)N[C@@H](Cc2ccccc2)[C@H](O)CNC(C)(C)c2cccc(OC)c2)cc(N2CCCC2=O)c1`: the growth inhibition is 81% (active) in test [1] and 100% (active) in test [4]. Moreover, the inhibition is -1% in test [2] and 1% in test [3]. The result in test [5], in test [6], in test [7] and in test [8] was inactive.
For `COc1ccccc1CCN1CCC(CN(C)Cc2ccc(O)c(Cl)c2)CC1`, the growth inhibition in test [1] was 52% (active); in test [4], 101% (active). Besides, the inhibition in test [2] is 19%; in test [3] it was -3%. Moreover, the outcome in test [5], in test [6], in test [7] and in test [8] was inactive.
Turning to `CN(c1ccccc1)c1ccnc(/N=C(\N)Nc2ccc(Cl)cc2)n1`, the growth inhibition in test [1] is 6%; in test [4] it was 87% (active). Further, the inhibition in test [2] was 30%; in test [3] it was -1%. The result in test [5], in test [6], in test [7] and in test [8] was inactive.

The record behind these values is PubChem BioAssay.
